The results in this text go back to the supplement of paper PMC10498489.

In all, about 2,300 compounds went through this assay and about 330 (14%) showed activity.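 Rule for the calls: active = median modified Z-score above 1.96; inactive = 1.96 or below.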 Only a sample is shown.

The subject of this experiment is HepG2 Srxn1-GFP reporter cells (+30 nM CDDO-Me). In words: Srxn1-GFP intensity median modified Z-score relative to plate median; higher = stronger NRF2 / oxidative stress reporter activation, active = hit call of the paper. The following applies: 10 µM; exposure time: 24h. A digest of the protocol: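 HepG2 Srxn1-GFP BAC reporter cells were seeded at 20,000 per well in 96-well plates and co-exposed for 24 h to compound at 10 μM and an NRF2 activator at 30 nM, with DMSO at ≤0.1%, in three replicate plates. Cells were fixed with formaldehyde, stained with Hoechst and imaged by confocal microscopy, and cytoplasmic GFP was measured per cell, with images holding under 100 cells discarded. The reported value is the median over replicates of each plate's modified Z-score of GFP intensity. For this score, scaling used 1.4826 × median absolute deviation.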
`CCC(C)[C@H]1O[C@]2(C=C[C@@H]1C)C[C@@H]1C[C@@H](C/C=C(\C)[C@@H](OC3C[C@H](OC)C(O[C@H]4C[C@H](OC)[C@@H](O)[C@H](C)O4)[C@H](C)O3)[C@@H](C)/C=C/C=C3\CO[C@@H]4[C@H](O)C(C)=CC(C(=O)O1)[C@]34O)O2` (stereo partly specified) [euspeclibcmpd1285]: the “Srxn1-GFP intensity median modified Z-score” value was 16.3 (active).

On to `CC(C)(O)C(Cl)(Cl)Cl` [euspeclibcmpd1104], for which the “Srxn1-GFP intensity median modified Z-score” value is -0.138 (inactive). `C=C[C@H]1C[N@]2CC[C@H]1C[C@@H]2[C@@H](OC(=O)OCC)c1ccnc2ccc(OC)cc12` [euspeclibcmpd1022]: the “Srxn1-GFP intensity median modified Z-score” value is -0.0707 (inactive). As for `CC=C(C)C(=O)O[C@H]1CC[C@@]2(C)[C@@H]3CC[C@H]4[C@]5(O)C[C@H](O)[C@@]6(O)[C@@H](CN7C[C@@H](C)CC[C@H]7[C@@]6(C)O)[C@]5(O)C[C@@]42O[C@]13O` [euspeclibcmpd1469], the “Srxn1-GFP intensity median modified Z-score” value is 0.0522 (inactive).

On to `Nc1[nH]c(=O)n2c1C2` [euspeclibcmpd933], for which the “Srxn1-GFP intensity median modified Z-score” value was 0.164 (inactive). Turning to `CS(=N)(=O)CCC(N)C(=O)O` (stereo unspecified) [euspeclibcmpd1752], the “Srxn1-GFP intensity median modified Z-score” value is -0.455 (inactive). Turning to `CC1OC(OC2C=C3CCC4C(CCC5(C)C(c6ccc(=O)oc6)CCC45O)C3(C)CC2)C(O)C(O)C1O` (stereo unspecified) [euspeclibcmpd1931], the “Srxn1-GFP intensity median modified Z-score” value is 2.81 (active). In the case of `C[C@@H]1O[C@@H](O[C@H]2C[C@@H](O)[C@]3(CO)C4C(CC[C@]3(O)C2)[C@@]2(O)CCC(c3coc(O)c3)[C@@]2(C)C[C@H]4O)[C@H](O)[C@H](O)[C@H]1O` (stereo partly specified) [euspeclibcmpd1207] it was -1.16 (inactive); in that of `C[C@@]12C(c3coc(O)c3)CC[C@]1(O)C1CC[C@@H]3C[C@@H](O)CC[C@]3(C)C1C[C@H]2O` (stereo partly specified) [euspeclibcmpd2259], -0.638 (inactive). The figure for `CC1OC(OC2C(O)CC(OC3C(O)CC(OC4CCC5(C)C(CCC6C5CCC5(C)C(c7coc(O)c7)C(O)CC65O)C4)OC3C)OC2C)CC(O)C1O` (stereo unspecified) [euspeclibcmpd1936] is 2.78 (active); for `C[C@H]1O[C@@H](O[C@H]2[C@@H](O)C[C@H](O[C@H]3[C@@H](O)C[C@H](O[C@H]4CC[C@]5(C)C6CC[C@]7(C)C(c8coc(O)c8)CC[C@]7(O)C6CC[C@@H]5C4)O[C@@H]3C)O[C@@H]2C)C[C@H](O)[C@@H]1O` (stereo partly specified) [euspeclibcmpd95] it is -1.81 (inactive); for `C[C@H]1O[C@@H](O[C@H]2[C@@H](O)C[C@H](O[C@H]3[C@@H](O)C[C@H](O[C@H]4CC[C@]5(C)C6C[C@@H](O)[C@]7(C)C(c8coc(O)c8)CC[C@]7(O)C6CC[C@@H]5C4)O[C@@H]3C)O[C@@H]2C)C[C@H](O)[C@@H]1O` (stereo partly specified) [euspeclibcmpd96] it is -1.88 (inactive).

As for `C[C@@H]1O[C@@H](O[C@H]2CC[C@]3(C=O)C4CC[C@]5(C)C(c6coc(O)c6)CC[C@]5(O)C4CC[C@]3(O)C2)[C@H](O)[C@H](O)[C@H]1O` (stereo partly specified) [euspeclibcmpd1374], the “Srxn1-GFP intensity median modified Z-score” value was 7.48 (active). Regarding `CO[C@H]1[C@H](O)[C@@H](O[C@H]2CC[C@]3(C=O)C4CC[C@]5(C)C(c6coc(O)c6)CC[C@]5(O)C4CC[C@@H]3C2)O[C@@H](C)[C@@H]1O` (stereo partly specified) [euspeclibcmpd2165], the “Srxn1-GFP intensity median modified Z-score” value was 3.39 (active).

`CNNC` [euspeclibcmpd2278]: the “Srxn1-GFP intensity median modified Z-score” value is -0.486 (inactive). In the case of `O=C(O)CCC1NCC2CC1CN1CCCCC21` (stereo unspecified) [euspeclibcmpd2022] it was -0.148 (inactive). `O=C1CCCC2C3C[C@H](CN12)[C@@H]1CCCCN1C3` (stereo partly specified) [euspeclibcmpd1695]: the “Srxn1-GFP intensity median modified Z-score” value was -0.101 (inactive). Regarding `CCC(=O)O[C@H]1CCC2C3CC=C4CC(=O)CC[C@]4(C)C3CC[C@@]21C` (stereo partly specified) [euspeclibcmpd7], the “Srxn1-GFP intensity median modified Z-score” value is 0.269 (inactive). For `C[N+]1(C)C2CCC1CC(OC(=O)C(CO)c1ccccc1)C2` (stereo unspecified) [euspeclibcmpd790], the “Srxn1-GFP intensity median modified Z-score” value is -0.464 (inactive). Regarding `CN1CCCCC1c1ccc(-c2cccnc2)nc1` (stereo unspecified) [euspeclibcmpd1697], the “Srxn1-GFP intensity median modified Z-score” value is -0.301 (inactive). For `C[N+]12CCC(CC1)C(OC(=O)C(O)(c1ccccc1)c1ccccc1)C2` (stereo unspecified) [euspeclibcmpd67], the “Srxn1-GFP intensity median modified Z-score” value is 0.0285 (inactive). On to `O=P1(N(CCCl)CCCl)NCCCO1` (stereo unspecified) [euspeclibcmpd2335], for which the “Srxn1-GFP intensity median modified Z-score” value was -0.33 (inactive). As for `N=c1nc[nH][nH]1` [euspeclibcmpd1771], the “Srxn1-GFP intensity median modified Z-score” value is -0.334 (inactive). Turning to `COc1ccc(C(=O)N2CCCC2=O)cc1` [euspeclibcmpd835], the “Srxn1-GFP intensity median modified Z-score” value is 1.03 (inactive). For `NC(Cc1ccc(N(CCCl)CCCl)cc1)C(=O)O` (stereo unspecified) [euspeclibcmpd181], the “Srxn1-GFP intensity median modified Z-score” value was 0.947 (inactive).

With `COc1cc2c(cc1OC)C1C(=O)c3ccc4c(c3O[C@@H]1CO2)CC(C(C)C)O4` (stereo partly specified) [euspeclibcmpd1349], the “Srxn1-GFP intensity median modified Z-score” value is 54.1 (active). Consider `C=C(C)C1Cc2c(ccc3c(=O)c4c(oc23)COc2cc(OC)c(OC)cc2-4)O1` (stereo unspecified) [euspeclibcmpd1633], for which the “Srxn1-GFP intensity median modified Z-score” value is 0.389 (inactive).

In the case of `C=C(C)[C@H]1Cc2c(ccc3c2O[C@@H]2COc4cc(OC)c(OC)cc4C2C3=O)O1` (stereo partly specified) [euspeclibcmpd1688], the “Srxn1-GFP intensity median modified Z-score” value was 63.1 (active). In the case of `COc1cc2c(cc1OC)-c1c(oc3c4c(ccc3c1=O)OC(C(C)C)C4)CO2` (stereo unspecified) [euspeclibcmpd1802] it was -0.169 (inactive).

With `COc1cc2c(cc1OC)C1C(=O)c3ccc4oc(C(C)C)cc4c3O[C@@H]1CO2` (stereo partly specified) [euspeclibcmpd1384], the “Srxn1-GFP intensity median modified Z-score” value was 0.895 (inactive).

Consider `CCC1(c2ccc(N)cc2)CCC(=O)NC1=O` (stereo unspecified) [euspeclibcmpd20], for which the “Srxn1-GFP intensity median modified Z-score” value is -0.169 (inactive). For the compound `C[C@]12CCC(=O)C=C1CCc1ccc(O)cc12` [euspeclibcmpd2145], the “Srxn1-GFP intensity median modified Z-score” value was -0.0198 (inactive).

Turning to `NC(=O)c1cc([N+](=O)[O-])cc([N+](=O)[O-])c1` [euspeclibcmpd211], the “Srxn1-GFP intensity median modified Z-score” value was 1.85 (inactive).

Take `CC(=O)O[C@H]1CC[C@@]2(C)C(=CCC3C2CC[C@]2(C)C(=O)CCC32)C1` (stereo partly specified) [euspeclibcmpd1015]: the “Srxn1-GFP intensity median modified Z-score” value is -0.448 (inactive).

`CC1[C@H](C)OC(=O)CC(O)CC(O)CC(O)CCC(O)C(O)C[C@]2(O)CC(O)C(C(=O)O)C(CC(OC3O[C@H](C)[C@@H](O)[C@H](N)[C@@H]3O)/C=C/C=C/C=C/C=C/CC/C=C/C=C/[C@H](C)[C@H]1O)O2` (stereo partly specified) [euspeclibcmpd218]: the “Srxn1-GFP intensity median modified Z-score” value was 0.964 (inactive). For `c1ccc2c(c1)OCC(C1=NCCN1)O2` (stereo unspecified) [euspeclibcmpd1238], the “Srxn1-GFP intensity median modified Z-score” value was 0.16 (inactive). `COc1cccc([C@]2(O)CCCC[C@H]2CN(C)C)c1` [euspeclibcmpd765]: the “Srxn1-GFP intensity median modified Z-score” value is -0.221 (inactive). In the case of `NC(=O)C[S+]([O-])C(c1ccccc1)c1ccccc1` (stereo unspecified) [euspeclibcmpd2299], the “Srxn1-GFP intensity median modified Z-score” value was 0.327 (inactive). In the case of `O=C1C=C2C=CC3C[C@@]2(O1)[C@H]1CCCCN31` [euspeclibcmpd1211], the “Srxn1-GFP intensity median modified Z-score” value was 9.38 (active). On to `CC1NCCc2cc(O)c(O)cc21` (stereo unspecified) [euspeclibcmpd2171], for which the “Srxn1-GFP intensity median modified Z-score” value was -0.549 (inactive). `CC[C@H]1C2CC3[C@@H]4N(C)c5ccccc5[C@]45C[C@@H](C2C5O)N3[C@@H]1O` (stereo partly specified) [euspeclibcmpd1044]: the “Srxn1-GFP intensity median modified Z-score” value was -0.296 (inactive). For `Cc1[nH]c2ccccc2c1CN(C)C` [euspeclibcmpd2173], the “Srxn1-GFP intensity median modified Z-score” value is -0.24 (inactive). In the case of `CN1C2C[C@H](OC(=O)C(CO)c3ccccc3)C[C@H]1[C@H]1OC21` (stereo partly specified) [euspeclibcmpd266], the “Srxn1-GFP intensity median modified Z-score” value was -0.44 (inactive). Turning to `Cc1cccc(C)c1N=C1NCCCS1` [euspeclibcmpd416], the “Srxn1-GFP intensity median modified Z-score” value was -0.674 (inactive).

`CC(C)=CC1C(C(=O)OCc2cccc(Oc3ccccc3)c2)C1(C)C` (stereo unspecified) [euspeclibcmpd1161]: the “Srxn1-GFP intensity median modified Z-score” value is -0.28 (inactive). With `CCOC(=O)C1C(C=C(C)C)C1(C)C` (stereo unspecified) [euspeclibcmpd1522], the “Srxn1-GFP intensity median modified Z-score” value is 0.0825 (inactive). With `C=C/C=C\CC1=C(C)C(OC(=O)C2[C@@H](C=C(C)C)C2(C)C)CC1=O` (stereo partly specified) [euspeclibcmpd1257], the “Srxn1-GFP intensity median modified Z-score” value is 2.3 (active). On to `O=C(O)CCCc1ccc(N(CCCl)CCCl)cc1` [euspeclibcmpd51], for which the “Srxn1-GFP intensity median modified Z-score” value was -0.412 (inactive). In the case of `C=C[C@H]1C[N@@]2CC[C@H]1C[C@H]2[C@H](O)c1ccnc2ccccc12` [euspeclibcmpd2388] it was -0.0385 (inactive); in that of `O=[N+]([O-])O[C@H]1CO[C@H]2[C@@H]1OC[C@H]2O[N+](=O)[O-]` [euspeclibcmpd166], -0.506 (inactive); in that of `O=[N+]([O-])O[C@@H]1CO[C@H]2[C@@H]1OC[C@@H]2O` [euspeclibcmpd605], 3.27 (active). As to `Cc1cc(OC(=O)N2CCCCC2)c(C(C)C)cc1[N+](C)(C)C` [euspeclibcmpd1842], the “Srxn1-GFP intensity median modified Z-score” value is 0.636 (inactive).

Turning to `COc1ccc(O)c(C(C)(C)C)c1` [euspeclibcmpd2212], the “Srxn1-GFP intensity median modified Z-score” value was 0.639 (inactive). With `O=C1c2ccccc2-c2cccc3cccc1c23` [euspeclibcmpd1379], the “Srxn1-GFP intensity median modified Z-score” value was 0.148 (inactive). Consider `C=C(C)c1cc2cc(C(C)=O)c(O)cc2o1` [euspeclibcmpd1716], for which the “Srxn1-GFP intensity median modified Z-score” value is 10.1 (active).

`O=C(O)CCCO` [euspeclibcmpd2162]: the “Srxn1-GFP intensity median modified Z-score” value was -0.552 (inactive).
